Five compounds from PubChem BioAssay (NCATS) can be followed below.

One assay relates to MKL-1. The assay is described as follows: qHTS assay to identify novel small-molecules to repurpose for Merkel cell carcinoma treatment (AID 1296009). Also: nearly all actives have a fitted effect of over 60% in size. Also: potency is read from the fitted curve at half-maximal effect. The following applies: MCC and control cell lines, CellTiter-Glo viability, 72 h; series mostly up to 46 µM. In a few lines: (§1)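 Dose-response viability screen; 72 hr exposure at 37 degree celsius; CellTiter-Glo added, 10 min room temperature, luminescence read; RLUs scaled between no-cell and DMSO wells.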

The subject of another assay is MKL-2. Described as above. The following applies: MCC and control cell lines, CellTiter-Glo viability, 72 h; series mostly up to 46 µM. In a few lines:
as §1
Background: In ATP-based viability assays light output follows the ATP content of the culture.

In a further assay the test system is NIH3T3. Described as above. The following applies: MCC and control cell lines, CellTiter-Glo viability, 72 h; at 44.8 µM (top of the series) unless noted. In a few lines:
as §1

In another assay the test system is UISO. The description is as above. The following applies: MCC and control cell lines, CellTiter-Glo viability, 72 h; series mostly up to 46 µM. In a few lines: as §1
The next assay deals with WaGa. The assay is described as above. The following applies: MCC and control cell lines, CellTiter-Glo viability, 72 h; series mostly up to 46 µM. In a few lines: as §1
A further assay has as its system C33A. The assay is described as follows: Primary qHTS to identify gynecologic anti-cancer compounds using libraries of approved drugs and bioactive compounds (AID 1345084). Also: nearly all actives have a fitted effect of over 55% in size. The following applies: Gynecologic cancer cell panel viability, ATPlite luminescence, 48 h; series mostly up to 57.5 µM. In a few lines:
(§2)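 Luminescence from the ATPlite ATP-monitoring reagent indicates viable cell number; lower signal means cytotoxicity. Cells received compound 16 h after seeding and were exposed for 48 h across five concentrations.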
A general note: qHTS replaces the single test concentration by a dilution series.

In a further assay the test system is CAOV3. The assay is described as above. The following applies: Gynecologic cancer cell panel viability, ATPlite luminescence, 48 h; series mostly up to 57.5 µM. In a few lines:
as §2

The test system of the next assay is CASKI. The description is as above. The following applies: Gynecologic cancer cell panel viability, ATPlite luminescence, 48 h; series mostly up to 57.5 µM. In a few lines:
as §2

The next assay concerns Es-2. The description is as above. The following applies: Gynecologic cancer cell panel viability, ATPlite luminescence, 48 h; series mostly up to 57.5 µM. In a few lines:
as §2

For another assay, the system named is HeLa. The description is as above. The following applies: Gynecologic cancer cell panel viability, ATPlite luminescence, 48 h; series mostly up to 57.5 µM. In a few lines:
as §2

The next assay deals with Hek293T. Described as above. The following applies: Gynecologic cancer cell panel viability, ATPlite luminescence, 48 h, control line for the selectivity index; series mostly up to 57.5 µM. In a few lines: as §2
The test system of the next assay is JEG-3. The assay is described as above. The following applies: Gynecologic cancer cell panel viability, ATPlite luminescence, 48 h; series mostly up to 57.5 µM. In a few lines: as §2
The test system of a further assay is OV90. The description is as above. The following applies: Gynecologic cancer cell panel viability, ATPlite luminescence, 48 h; series mostly up to 57.5 µM. In a few lines:
as §2

The next assay deals with PA-1. Described as above. The following applies: Gynecologic cancer cell panel viability, ATPlite luminescence, 48 h; series mostly up to 57.5 µM. In a few lines: as §2
For a further assay, the system named is SKOV3. The description is as above. The following applies: Gynecologic cancer cell panel viability, ATPlite luminescence, 48 h; series mostly up to 57.5 µM. In a few lines:
as §2

The test system of a further assay is Tov-21-G. The assay is described as above. The following applies: Gynecologic cancer cell panel viability, ATPlite luminescence, 48 h; series mostly up to 57.5 µM. In a few lines: as §2
The next assay deals with Tov112D. Described as above. The following applies: Gynecologic cancer cell panel viability, ATPlite luminescence, 48 h; series mostly up to 57.5 µM. In a few lines: as §2
A short description of assay [1]: Drug repurposing screens with cells derived from glioblastoma tumor samples (AID 1345199). Also: nearly all actives have a fitted effect of over 40% in size. The following applies: GBM patient neurospheres viability, ATP luminescence, 48 h. In a few lines:
(§3)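 Primary testing used CD133+ neurospheres from four GBM patients, seven concentrations, 48 h exposure and ATP-based viability; confirmation added three slower-growing patient lines.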

The next assay concerns astro. The description is as above. The following applies: viability, ATP luminescence, 48 h; series mostly up to 45.9 µM. In a few lines:
as §3

Setting [2] is: at 45.9 µM (top of the series), tumour line B.
[3] abbreviates: at 45.9 µM (top of the series), tumour line D.
Setting [4] is: at 46.1 µM (top of the series), tumour line C.

Where “and” joins values, the source holds several entries; their conditions need not be identical. Equal values may be shown once. Records with an inconclusive call do not appear. The source holds several records for some structures; these can differ, active in one and inactive in another. Calls of active or inactive are those of the source. Calls follow the shape of the dose curve; as a rule, active = well fitted curve in the direction sought with a large enough effect; inconclusive = small, poorly fitted or top-dose-only effect, or another doubt; inactive = no such curve, though single readings can be large; an effect the other way counts as inactive or inconclusive.
% is scaled to controls: 0 for no effect and ±100 for the full control effect.

For the compound `CC(C)[C@H](N)C(=O)OCCOCn1cnc2c(=O)[nH]c(N)nc21`, the Potency entry with MKL-1, with MKL-2, in the assay with UISO, with WaGa, in the assay with C33A and with CAOV3 was “inactive” each time. Further, the Potency result in the assay with CASKI, in the assay with Es-2, in the assay with HeLa, in the assay on Hek293T, in the assay on JEG-3 and with OV90 was “inactive” each time. Also, the Potency result in the assay with PA-1, in the assay with SKOV3, in the assay on Tov-21-G, in the assay with Tov112D and with astro was “inactive” in each case. The call in the assay on NIH3T3 was inactive. Moreover, the values for the activity, negative = cell killing in assay [1] (setting [2]), in assay [1] (setting [3]) and in assay [1] (setting [4]) were -5.53% (inactive), -4.6% (inactive) and 14.5% (inactive), respectively.
Take `N[C@@H](Cc1cc(I)c(Oc2cc(I)c(O)c(I)c2)c(I)c1)C(=O)O`: the Potency entry in the assay with MKL-1, in the assay with MKL-2, in the assay with UISO, in the assay on WaGa, in the assay with C33A and in the assay on CAOV3 was “inactive” in each case. Moreover, the Potency result in the assay with CASKI, with Es-2, with HeLa, in the assay with Hek293T, in the assay on JEG-3 and with OV90 was “inactive” each time. The Potency entry with PA-1, in the assay on SKOV3, in the assay with Tov-21-G and in the assay with Tov112D was “inactive” in each case. Further, in the assay on NIH3T3, the result was inactive. The activity, negative = cell killing in [1] (setting [2]) was -5.58% (inactive); in [1] (setting [3]), -1.99% (inactive); in assay [1] (setting [4]) it was -6.06% (inactive).
Regarding `Oc1ccc(OCc2ccccc2)cc1`, the Potency result in the assay with MKL-1, in the assay with MKL-2, in the assay with UISO, in the assay with WaGa, with C33A and in the assay with CAOV3 was “inactive” throughout. Moreover, the Potency entry in the assay on CASKI, in the assay on Es-2, in the assay with HeLa, with Hek293T, in the assay with JEG-3 and in the assay with OV90 was “inactive” in each case. For the same compound, the Potency result in the assay with PA-1, in the assay on SKOV3, in the assay with Tov-21-G, with Tov112D and with astro was “inactive” throughout. Moreover, the outcome in the assay on NIH3T3 was inactive. Further, the activity, negative = cell killing was 4.55% (inactive) in assay [1] (at 20 µM (top of the series), tumour line C) and -21.3% (inactive) in assay [1] (at 21.2 µM (top of the series), tumour line B).
Take `CN(C)c1ccc(O)c2c1C[C@H]1C[C@H]3[C@H](N(C)C)C(=O)C(C(N)=O)=C(O)[C@@]3(O)C(=O)C1=C2O`: the Potency entry with MKL-1, with MKL-2, in the assay with UISO, with C33A, in the assay with CAOV3 and with CASKI was “inactive” each time. For the same compound, the Potency result in the assay with Es-2, in the assay on HeLa, in the assay with Hek293T, with JEG-3, with OV90 and in the assay on PA-1 was “inactive” each time. Moreover, the Potency entry with SKOV3, in the assay with Tov-21-G, with Tov112D and in the assay on astro was “inactive” throughout. The compound was called inactive with NIH3T3. In the assay with WaGa, the Potency result is “inactive and 18.8 µM (active)”. The activity, negative = cell killing in assay [1] (setting [2]) was -8.81% (inactive) and -14.2% (inactive) and -8.47% (inactive); in [1] (setting [3]) it was -14.6% (inactive) and -28.5% (inactive) and -14.2% (inactive); in [1] (at 46 µM (top of the series), tumour line A), -27.3% (inactive) and -18.4% (inactive); in [1] (setting [4]), -26.9% (inactive) and -29.7% (inactive).
As to `O=C(O)c1cccnc1Nc1cccc(C(F)(F)F)c1`, the Potency entry in the assay with MKL-1, in the assay with MKL-2, in the assay with UISO, in the assay on WaGa, with C33A and with CAOV3 was “inactive” in each case. For the same compound, the Potency entry in the assay with CASKI, in the assay on Es-2, with Hek293T, with JEG-3, in the assay on PA-1 and with SKOV3 was “inactive” throughout. Moreover, the Potency entry in the assay with Tov-21-G and with Tov112D was “inactive” throughout. Further, in the assay with NIH3T3, the compound was called inactive. Further, the activity, negative = cell killing in assay [1] (setting [2]) is -15.9% (inactive); in [1] (setting [3]), -4.12% (inactive).
